These results are taken from PubChem BioAssay (NCI).

Compounds without any hit were thinned out: in the full panel of roughly 83,000, 20% have a hit.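 Method: cells in 96-well plates; compound added at one concentration; 48 h incubation; percent growth measured; values under 10 scored active.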 Unmarked numbers belong to inactive results. Activity calls are given as the source filed them.

Common to all, as to test: NCI-60 one-dose screen, 48 h (100 = growth as untreated, 0 = no growth, -100 = all killed)
Common to all, as to conditions: 10 µM unless noted

The subject of assay [1] is HCT-15 colon.
Assay [2] concerns HT29 colon.
In assay [3] the test system is SNB-75 CNS.
In assay [4] the test system is SNB-19 CNS.
The test system of assay [5] is U251 CNS.
The subject of assay [6] is PC-3 prostate.
Assay [7] has as its system SK-MEL-5 melanoma.
In assay [8] the test system is UACC-62 melanoma.
Assay [9] has as its system SK-MEL-28 melanoma.
For assay [10], the system named is SK-MEL-2 melanoma.
In assay [11] the test system is EKVX NSCLC.
The subject of assay [12] is SN12C renal.
In assay [13] the test system is UO-31 renal.
The subject of assay [14] is TK-10 renal.
For assay [15], the system named is ACHN renal.
For assay [16], the system named is CAKI-1 renal.
The subject of assay [17] is A498 renal.
Assay [18] relates to CCRF-CEM leukemia.
The subject of assay [19] is MOLT-4 leukemia.
Assay [20] deals with LOX IMVI melanoma.

With `O=C1c2cccnc2C(=O)c2c1c(C(=O)OCCCN1CCOCC1)c1ccccn21`, the growth in assay [1] is -42.2% (active); in [2], -67.8% (active); in assay [3], -81.3% (active); in assay [4], 9.22% (active); in assay [5], -70.7% (active); in [6], -0.15% (active). In addition, the growth in assay [7] is -94.9% (active); in assay [8], -40.7% (active); in assay [9], 37.7%; in assay [10], -57.5% (active); in [11], 19.6%; in assay [12], -19.3% (active). The growth is -42.6% (active) in assay [13]; 21.9% in [14]; -37.3% (active) in assay [15]; -11.4% (active) in [16]; -20.2% (active) in assay [17]; -5.87% (active) in [18]. In addition, the growth in assay [19] was 0.0972% (active).

`C[C@H]1c2ccccc2CN1CCCOc1cc2c(cc1OCC1CC1)C1(CCCC1)C(N)=N2`: the growth is 2.62% (active) in [1]; 2.94% (active) in assay [2]; 74.9% in assay [3]; 83.9% in [4]; 48.7% in [5]; 44.6% in assay [6]. The growth in assay [8] was 57.4%; in [20], -70.2% (active); in assay [9], -61% (active); in assay [10], 54%; in assay [11], 72.8%; in [12], 67.6%. For the same compound, the growth in assay [13] is 29.3%; in [14], 92.7%; in assay [15], 69%; in [16], 18.5%; in assay [17], 32.5%; in assay [18], 54.6%. The growth in [19] was 36.4%.

Turning to `C(=N\Nc1nnc2n1N=C(c1ccccc1)CS2)/c1ccc(OCc2ccccc2)cc1`, the growth in assay [1] is 97.4%; in assay [2], 114%; in assay [3], 108%; in assay [4], 102%; in assay [5] it was 97.6%; in assay [6], 76.2%. Moreover, the growth was 82.9% in [7]; 89.8% in assay [8]; 104% in [9]; 104% in assay [10]; 101% in [11]; 98.6% in [12]. Besides, the growth in assay [13] is 79.5%; in [14], 98.2%; in [15], 112%; in [16], 107%; in assay [17], 108%; in assay [18] it was 97.2%. Further, the growth in assay [19] is 92.8%.

As for `CCOC(=O)c1cnc2sc(-c3ccc(OC)cc3)nc2c1Cl`, the growth in [1] is 92.9%; in assay [2] it was 116%; in assay [3], 94.7%; in assay [4], 104%; in assay [5], 103%; in [6] it was 104%. Besides, the growth in assay [7] is 84.2%; in assay [8], 88.7%; in [9], 99%; in assay [10], 102%; in [11] it was 90.4%; in [12] it was 102%. The growth was 78.8% in [13]; 145% in assay [14]; 105% in [15]; 95% in assay [16]; 86.8% in [17]; 96.4% in assay [18]. Also, the growth in assay [19] is 97.3%.

With `CN1CCN(Cc2ccc(NC(=O)c3cncc(C#Cc4cnc(N)c5ncccc45)c3)cc2Cl)CC1`, the growth in assay [1] was 63.8%; in [2], 52.4%; in [3], 105%; in assay [4], 106%; in assay [5] it was -64.6% (active); in [6], 91.6%. Further, the growth in [7] was 78.4%; in assay [8] it was 98.5%; in [9], 45.1%; in assay [10], 56.5%; in assay [11], 106%; in assay [12], 92.5%. Besides, the growth in [13] is 64.7%; in [14], 104%; in assay [15], 41.8%; in assay [16], 73.5%; in assay [17], 104%; in assay [18], -2.07% (active). Moreover, the growth in assay [19] was 83%.

As to `Cn1ccnc1C(=O)/C=C/c1ccc(C(=O)Nc2ccccc2F)cc1`, the growth in assay [1] was 14.2%; in assay [2] it was 10.9%; in assay [3], 56.2%; in assay [4] it was 21.1%; in [5], 10.5%; in [6] it was 25.1%. The growth is 37.3% in assay [8]; -41.1% (active) in assay [20]; 59.2% in [9]; 76.2% in [10]; 32.4% in [11]; 8.08% (active) in assay [12]. Moreover, the growth in [13] was 34.9%; in assay [14] it was 44.7%; in assay [15], 21.1%; in [16], 25.8%; in [17], 17.9%; in assay [18], 3.74% (active). For the same compound, the growth in [19] was 12.1%.

Consider `COc1ccc(C(=O)C2OC3=C(C(=O)CC(C)(C)C3)C2c2cccc(Oc3ccccc3)c2)cc1` (stereo unspecified), for which the growth in assay [1] was 89.3%; in [2], 91.1%; in assay [3], 86.9%; in assay [4] it was 92.8%; in assay [5] it was 88.9%; in assay [6], 81.3%. For the same compound, the growth in [8] is 72.6%; in [20], 92.3%; in assay [9] it was 103%; in assay [10] it was 93.4%; in assay [11] it was 85%; in [12], 89.5%. The growth in assay [13] is 74%; in assay [14], 91.5%; in assay [15], 91.8%; in [16], 81.7%; in assay [17], 62.9%; in [18] it was 84%. Moreover, the growth in assay [19] is 83.4%.

For the compound `Cc1ccc(C2(C)NC(=O)N(CC(=O)Nc3cccc(C)c3)C2=O)cc1` (stereo unspecified), the growth in [1] is 94.4%; in assay [2] it was 96.6%; in [3], 77.1%; in [4], 102%; in assay [5], 99.1%; in [6], 60.1%. In addition, the growth in assay [8] is 84%; in assay [20], 96.3%; in assay [9] it was 107%; in assay [10] it was 84.9%; in assay [11], 101%; in [12] it was 100%. Besides, the growth in assay [13] was 82%; in [14], 106%; in assay [15], 98.6%; in assay [16], 112%; in assay [17], 123%; in assay [18] it was 112%. The growth in assay [19] was 80.4%.

In the case of `COc1cc2c(c(OC)c1OC)CCC(c1cccc(NC(=O)c3cccc(Cl)c3)c1)O2` (stereo unspecified), the growth was 83.6% in [1]; 73.7% in assay [2]; 85.6% in assay [3]; 91.8% in assay [4]; 91.1% in assay [5]; 66.6% in assay [6]. Besides, the growth in [8] is 68.1%; in [20], 96.2%; in assay [9], 92.1%; in assay [10], 95.7%; in assay [11] it was 85.9%; in assay [12], 92%. For the same compound, the growth was 64.2% in assay [13]; 90.2% in assay [14]; 90.7% in assay [15]; 97.9% in assay [16]; 63.9% in [17]; 78.2% in assay [18]. Moreover, in [19], the growth was 57.9%.

As to `C#CCOc1ccc(C2=NN(CCCC)C3N=C(Cl)c4ncn(CCCC)c4N23)cc1OCC#C` (stereo unspecified), the growth in [1] is 88.9%; in assay [2], 96.9%; in [3], 83.3%; in assay [4] it was 94.6%; in [5] it was 79.6%; in assay [6], 63.6%. Further, the growth in assay [8] is 69.6%; in assay [20], 85.8%; in assay [9], 93.6%; in assay [10], 101%; in assay [11], 85.2%; in assay [12], 91.4%. Further, the growth is 62.5% in [13]; 97.8% in assay [14]; 87.4% in assay [15]; 74.3% in assay [16]; 73% in assay [17]; 78.2% in [18]. Moreover, the growth in assay [19] was 65.3%.

With `Cc1ccccc1NC(=O)Cn1cc(CN2CCN(c3ccnc4cc(Cl)ccc34)CC2)nn1`, the growth is 98.5% in assay [1]; 105% in assay [2]; 85.8% in assay [3]; 93.3% in assay [4]; 100% in assay [5]; 81.4% in assay [6]. For the same compound, the growth is 84.3% in [8]; 97.7% in assay [20]; 100% in assay [9]; 110% in assay [10]; 97.1% in assay [11]; 94.7% in assay [12]. In addition, the growth was 71.1% in [13]; 102% in [14]; 95% in assay [15]; 80.3% in assay [16]; 84.8% in [17]; -33.5% (active) in assay [18]. The growth in assay [19] was 45.3%.

Take `Nc1ncc(-c2ccc3ncnc(N4CCc5cc(F)c(Cl)cc54)c3c2)cc1C(F)(F)F`: the growth was 17.9% in [1]; 20.4% in [2]; -14.3% (active) in assay [3]; 46.1% in assay [4]; 47.8% in assay [5]; 25.2% in assay [6]. In addition, the growth is 37.8% in assay [7]; 20.4% in [8]; 38.3% in [9]; 27.7% in assay [10]; 14.8% in assay [11]; 24.8% in assay [12]. Moreover, the growth is -2.54% (active) in [13]; 9.32% (active) in assay [14]; 17.2% in [15]; -8.15% (active) in assay [16]; -50.2% (active) in [17]; 28.2% in [18]. Moreover, in [19], the growth was 8.68% (active).

Turning to `COC1=C(OC)C(=O)C(CCCCCCCCCCO)=C(C)C1=O`, the growth in [1] is 79.7%; in assay [2] it was 105%; in [3], 62.1%; in [4], 93%; in assay [5], 58.3%; in [6], 69.5%. For the same compound, the growth in [8] is 59.4%; in assay [20], 11.5%; in assay [9], 102%; in assay [10] it was 49.8%; in [11], 89.8%; in assay [12], 57.6%. The growth in assay [13] is 70.2%; in assay [14], 112%; in [15], 60.5%; in assay [16], 61%; in assay [17], 103%; in [18], 29.1%. Besides, in assay [19], the growth was 28.1%.

Consider `Cn1cc(-c2ccc3c(Nc4cccc(NC(=O)Nc5cccc(F)c5)c4)ncnc3c2)cn1`, for which the growth was 37.8% in [1]; 32.8% in assay [2]; 43.8% in [3]; 65% in assay [4]; 28.4% in [5]; 33.6% in [6]. Further, the growth in [8] is 32.4%; in [20] it was 41.9%; in [9], 49.6%; in [10], 43.2%; in [11], 53%; in [12], 30.1%. Moreover, the growth in assay [13] was 23.7%; in [14] it was 39.4%; in assay [15] it was 15.2%; in assay [16], 39.8%; in assay [17], 41.9%; in assay [18] it was 4.27% (active). Further, in [19], the growth was 14.3%.
